In PubChem BioAssay (NCI):
“And” between values parts separate entries of the source, which are not always exact repeats. Equal entries are not always repeated. The panel holds about 83,000 compounds, 20% with a hit somewhere; the sample as a whole holds those more often.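 Activity criterion: percent growth below 10, measured after cells in 96-well plates were exposed to a single compound concentration for 48 hours.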 A number with no mark means an inactive call. The source made the active and inactive calls.

system: LOX IMVI melanoma; test: NCI-60 one-dose screen, 48 h (100 = growth as untreated, 0 = no growth, -100 = all killed); conditions: 4.75 µM
Protocol: Growth inhibition of the LOX IMVI human tumor cell line is measured as a screen for anti-cancer activity. Cells are grown in 96 well plates and exposed to the test compound for 48 hours. Compounds are tested at a single concentration, which is 10^-5 M for most compounds. The reported endpoint is percent growth (GI% or GIPRCNT), where numbers from 0 - 100% represent growth inhibition, and numbers from -100% - 0 represent cell death. For example, a value of 40 represents 60% growth inhibition. A value of 0 means no net growth occurred over the course of the experiment. A value of -40 indicates 40% of cells at the beginning of the experiment died by the end of the experiment. A value of -100 means all cells are dead at the end of the experiment.
NCI-60 Human Tumor Cell Lines Screen was performed using the standard one-dose NCI protocol, which is described in more detail at https://dtp.cancer.gov/discovery_development/nci-60/default.htm.
Compounds with GIPRCNT values below 10 were considered active. Activity score was based on GIPRCNT using the following formula: […]
Score is 0 for GIPRCNT values of 100 or above, 50 for GIPRCNT values of 0, and 100 for GIPRCNT values of -100.

Row | Structure (SMILES) | growth
1 | CC(=O)OCC1OC([S-])C(OC(C)=O)C(OC(C)=O)C1OC(C)=O.[Au+].c1ccc(CN2[CH-]N(Cc3ccccc3)C(c3ccccc3)=C2c2ccccc2)cc1 | -82.1% (active)

same assay, conditions: 10 µM

Row | Structure (SMILES) | growth
2 | CC(=O)OCC1OC([S-])C(OC(C)=O)C(OC(C)=O)C1OC(C)=O.[Au+].c1ccc(CN2[CH-]N(Cc3ccccc3)C(c3ccccc3)=C2c2ccccc2)cc1 | -86.2% (active)

same assay, conditions: 10 µM unless noted

Row | Structure (SMILES) | growth
3 | CCCCS(=O)(=O)Cl | 99.9%
4 | O=[N+]([O-])c1cc(Br)c(O)c(Br)c1 | 101%
5 | Cc1cc(N)ccc1N | 98.3%
6 | CC1OC(=O)C(C(C)C)NC(=O)C(C(C)C)OC(=O)C(C(C)C)NC(=O)C(C)OC(=O)C(C(C)C)NC(=O)C(C(C)C)OC(=O)C(C(C)C)NC(=O)C(C)OC(=O)C(C(C)C)NC(=O)C(C(C)C)OC(=O)C(C(C)C)NC1=O (stereo not given) | -26.4% (active)
7 | CC[C@H](C)[C@H](NC(=O)c1cnccn1)C(=O)N(C)[C@H](C[C@@H](OC(C)=O)c1nc(C(=O)N[C@@H](Cc2ccccc2)C[C@H](C)C(=O)OC)cs1)C(C)C | 17.5%
8 | Cc1cc(C(C)(C)C)ccc1O | 94.9%
9 | C=CC[PH+](c1ccccc1)c1ccccc1.C=CC[PH+](c1ccccc1)c1ccccc1.[Pt+2].[S-]c1ncccn1.[S-]c1ncccn1 | -68.3% (active)
10 | O=S(OO)c1cc(Cl)c(O)c(Cl)c1 (stereo not given) | 96.4%
11 | Cc1ccc(N2CCN(CCC#N)CC2)cc1 | 101%
12 | Oc1ccccc1C=NCCN=Cc1ccccc1O | 95.6%
13 | COC[C@H]1OC(=O)c2coc3c2[C@@]1(C)C1=C(C3=O)[C@@H]2CCC(=O)[C@@]2(C)C[C@H]1OC(C)=O | 54.3%
14 | COc1cc2c(c(OC)c1OC)-c1ccc(O)cc1[C@@H](NC(C)=O)CC2 | 12.1% and 20.2%
15 | CCN1C(=O)CC(=O)N(CC)C1=S | 100%
16 | O=C(Cc1ccccc1)c1ccccc1 | 106%
17 | O=C(NC1=NCC[Se]1)c1ccccc1O | 42.9%
18 | CC[C@H](C)[C@H](NC(=O)[C@H]1CCCCN1C)C(=O)N(C)[C@H](CCc1nc(C(=O)N[C@@H](Cc2ccccc2)C[C@H](C)C(=O)O)cs1)C(C)C | 15.2%
19 | O=C(O)c1ccccc1N(CCO)CCCl | 86.6%
20 | CN1CCN(c2ccc(Cl)cc2)CC1 | 70.5%
21 | Nc1ccc(P(=O)(O)O)cc1 | 89.1% and 98%

Row | Structure (SMILES) | growth
22 | O=S1(=O)OCCO1 | 92.3%
23 | CCOC(=O)P(=O)(OCC)OCC | 91.6%
24 | CN1[C@@H](CC(=O)c2ccccc2)CCC[C@H]1CC(=O)c1ccccc1 | 93.8%
25 | COc1ccc(O)c2c(=O)c3c(OC)cc4c(c3oc12)[C@@H]1C=CO[C@@H]1O4 | 72.6%
26 | CC(C)c1cccc(C(C)C)c1O | 96.9% and 105%
27 | COc1ccc(N)cc1N | 100%
28 | C[C@]12CC[C@H](O)C[C@@H]1CC[C@@H]1[C@@H]2CC[C@]2(C)OC(=O)CC[C@@H]12 | 97.9%
29 | C[Se]/C=C1/C(=O)N(c2c(Cl)cccc2Cl)c2ccccc21 | 17.7%
30 | CO[C@H]1[C@H](O[C@@H]2C[C@@H]3C/C=C/C(=O)O[C@@H](CO)C[C@H](O)[C@@H]4C[C@H](C)[C@H](C/C=C\C=C\[C@H](C)C[C@H](C2)O3)O4)O[C@@H](C)[C@H](O)[C@H]1O | 59.7%
31 | Clc1ccc(COC(Cn2ccnc2)c2ccc(Cl)cc2Cl)c(Cl)c1 (stereo not given) | 34% and 47.6%
32 | C/C=C(/C)C(=O)O[C@H]1CC[C@@]2(C)[C@@H]3CC[C@H]4[C@]5(O)C[C@H](O)[C@@]6(O)[C@@H](CN7C[C@@H](C)CC[C@H]7[C@@]6(C)O)[C@]5(O)C[C@@]42O[C@@]13O | 104%
33 | O=C1NC(=O)C(=C/C=C/c2ccccc2)C(=O)N1 | -64.4% (active)
34 | CC[C@H](C)[C@H](NC(=O)CN(C)C)C(=O)N(C)[C@H](C[C@@H](OC(C)=O)c1nc(C(=O)NC23CC(C(=O)OC)(C2)C3)cs1)C(C)C | 19.7%
35 | COc1ccc(C(C#N)C(C)=O)cc1 (stereo not given) | 98.1%
36 | Cc1ccc(P(=O)(O)O)cc1 | 104%
37 | O=S(=O)(F)c1cccc(Cl)c1C[P+](c1ccccc1)(c1ccccc1)c1ccccc1 | 101%
38 | O=C(O)C(Br)CBr (stereo not given) | 94.3%
39 | CC(Oc1ccc(-c2ccccc2)cc1)C(=O)O (stereo not given) | 104%
40 | Oc1cc(Cl)ccc1Oc1ccc(Cl)cc1Cl | 11.5%
